This is part of a sample that, as a whole, favours compounds with a hit. Of some 83,000 tested, about 20% had one in any assay.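 Compound tested at a single concentration for 48 hours in 96-well plates; a percent growth value below 10 was scored as active.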 Values without a mark were called inactive. Calls of active or inactive are those of the source.

For this test, the system named is MDA-MB-468 breast. Kind of test: NCI-60 one-dose screen, 48 h (100 = growth as untreated, 0 = no growth, -100 = all killed). The conditions noted are these: 10 µM unless noted.
Regarding `CN(c1ccc(Cl)cc1)S(=O)(=O)c1ccc(-c2cnc(C3CC3)o2)cc1`, the growth was 22.7%.

With `Cc1nnc2c3nnc(-c4ccc(Cl)cc4)n3c3ccccc3n12`, the growth was 100%.

With `CCCCCc1ccc(S(=O)(=O)Nc2cccc(-c3csc(NC(=O)CCCCCN4CCN(CCO)CC4)n3)c2)cc1`, the growth is 85%.

Take `COc1cccc(OC(=O)c2ccccc2)c1OC(=O)c1ccccc1`: the growth is 39.4%.

`CCOC(=O)C(=Cc1cccc(Br)c1)C(=O)OCC`: the growth is 31%.

Turning to `Nc1ccc(S(=O)(=O)Nc2ccsc2-c2nc(-c3ccccc3)no2)cc1`, the growth is 43.1%.

Turning to `CC(O)C(F)(F)C(F)(F)C(F)(F)F` (stereo unspecified), the growth is 96.4%.

Turning to `C=C1CCC2C3(C)COC(c4ccccc4)OC3CCC2(C)C1/C=C/C1=CCOC1=O` (stereo unspecified), the growth is 29.5%.

On to `Cc1cc(=NO)cc(C)n1O`, for which the growth was 98.1%.

Consider `CCOC(=O)Nc1ccc(-c2nc(-c3cccc(OCCN4CCOCC4)c3)c(-c3ccnc(Br)c3)[nH]2)cc1`, for which the growth was 33.9%.

`COc1cccc(/C=C/C(=O)c2cc3c(N)c(C(=O)Nc4cccc5ccccc45)sc3nc2C)c1`: the growth is 17.4%.

As for `COC(=O)[C@]12CC[C@@H](C)[C@H](C)[C@@H]1C1=CC[C@@H]3[C@@]4(C)C(C=O)=C[C@@](C)(COC(=O)c5ccco5)[C@@H]4C(=O)C[C@@]3(C)[C@]1(C)CC2`, the growth is 9.8% (active).

As for `CCN(CC)CC(O)CNc1c2ccc(Cl)cc2nc2ccc(OC)cc12` (stereo unspecified), the growth was -48.3% (active).

With `COC[C@]12CCC(C)(C)C[C@H]1C1=CC[C@@H]3[C@@]4(C)CCCNC(C)(C)[C@@H]4CC[C@@]3(C)[C@]1(C)CC2`, the growth was -82.1% (active).

Regarding `O=C(/C=C/c1cc(-c2ccc3c(c2)OCO3)n[nH]1)c1ccc2c(c1)OCO2`, the growth is 77.2%.

Turning to `Cc1ccc(-n2c(C)nn3c(=O)c4c5c(sc4nc23)CN(C)CC5)cc1`, the growth was 102%.

For `CCCCn1c(C)nc2cc(Nc3nc(N4CCCCC4)nc4nc[nH]c34)ccc21`, the growth was 36.1%.

Turning to `C/C=C/CC(C)C(O)C1C(=O)NC(CC)C(=O)N(C)CC(=O)N(C)C(CC(C)C)C(=O)NC(C(C)C)C(=O)N(C)C(CC(C)C)C(=O)NC(C)C(=O)NC(C)C(=O)N(C)C(CC(C)C)C(=O)N(C)C(CC(C)C)C(=O)N(C)C(C(C)C)C(=O)N1C` (stereo unspecified), the growth is 4.57% (active).

In the case of `Cc1cc(C(=C2C=CC(=Nc3ccccc3)C=C2)c2ccc(Nc3ccccc3)cc2)ccc1N`, the growth is -84.2% (active).

As for `CC(C)=C[C@@H]1c2c(c3ccccc3n(C)c2=O)O[C@H]2c3c(c4ccccc4n(C)c3=O)OC(C)(C)[C@@H]12`, the growth was 61.4%.

Turning to `N#Cc1cccc(C2C3=C(COC3=O)N(CCO)c3cc4c(cc32)OCO4)c1` (stereo unspecified), the growth was 21%.

Regarding `Cc1cccc(NC(=O)c2sc3nc4c(cc3c2N)C(=O)CCC4)c1`, the growth is 33.1%.

With `COc1ccccc1-c1ccc2c(N)c(C(=O)c3ccc4c(c3)OCO4)sc2n1`, the growth is 55.1%.

Consider `COc1cc(C2C(C(=O)c3cccs3)=C(O)C(=O)N2CCN2CCOCC2)cc(OC)c1OC` (stereo unspecified), for which the growth was 101%.

With `COc1ccc(C2SC(C)C(=O)N2CCc2cccs2)cc1OC` (stereo unspecified), the growth is 48.1%.

`CCCCCN1C=C/C(=C\C(=O)N(C)c2cccc3ccccc23)c2ccccc21`: the growth is 70.9%.

Consider `COc1ccc(C2CC(c3ccccc3)=NN2c2nc(C)c(C(C)=O)s2)cc1` (stereo unspecified), for which the growth is 100%.

In the case of `COc1ccc(/C=N/NC(=O)c2c(N)nn(C)c2Nc2ccccc2)cc1Oc1ccccc1`, the growth is 66.6%.

Take `C#CCn1cnc2c(Nc3cccc(NC(=O)C=C)c3)ncnc21`: the growth is 78%.

In the case of `c1ccc(-c2nn[nH]n2)c(-c2ccc(CN3CCN(c4nsc5ccccc45)CC3)cc2)c1`, the growth was 75.8%.

`CCOC(=O)c1c(C)nc2c(c1N)CC(=O)N2Cc1ccc(F)cc1`: the growth is 91%.

With `CC(C)n1nc(C#Cc2cccc3cc(-c4cccc(C(F)(F)F)c4)ncc23)c2c(N)ncnc21`, the growth is 98.3%.

`NC(=O)c1cccc(N2Cc3ccccc3OC3=C2C(=O)c2c(O)ccc(O)c2C3=O)c1`: the growth is -21.4% (active).

In the case of `CCCn1cnc2c(c1=N)C(c1ccc(F)cc1)c1sc3c(F)cccc3c1O2` (stereo unspecified), the growth was 58.4%.

For `Nc1nc(N)c(C=Nc2ccc(Br)cc2)c(Nc2ccc(Br)cc2)n1`, the growth was 109%.

For the compound `CC1(C)[C@@H](O)CC[C@]2(C)[C@H]3CC[C@@H]4[C@H]5[C@H](C(=O)/C=C\c6ccc([N+](=O)[O-])cc6)CC[C@]5(O)CC[C@@]4(C)[C@]3(C)CC[C@@H]12`, the growth was 36.2%.

These data come from PubChem BioAssay (NCI).
